# Laboratory results as given in PubChem BioAssay AID1159580 (chemical genetic matrix, 2015).
# In all, about 5,500 compounds went through this assay and about 2,000 (36%) were called active. Not shown: some 18% with an inconclusive outcome. The list shows a part of the results. A number with no mark means an inactive call. Cut-off read from the data, not from the text of the source: active = normalized growth mostly below about 0.91 (no sharp cut-off); inconclusive = no clear call, values can overlap the other calls; inactive = mostly above about 0.92.
# Test: chemical genetic growth profiling, strain panel (AID 1159580);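 note: tested at 20 µM; growth read once vehicle control cultures reached saturation at 30 °C; 1 = growth at the plate median or of vehicle wells; lower values mean less growth of the strain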
# Settings: growth OD
smiles,measurement,setting,value
Cc1cc(O)ccc1Cl,normalized growth,"S. cerevisiae deletion strains, locus YKL009W, strain mrt4, active compounds read low",0.979
same,normalized growth,"S. cerevisiae deletion strains, locus YKL068W, active compounds read low",1
same,normalized growth,"S. cerevisiae deletion strains, locus YKL085W, strain MDH1 (second series), active compounds read low",0.998
same,normalized growth,"S. cerevisiae deletion strains, locus YKL085W, strain MDH1, active compounds read low",0.998
same,normalized growth,"S. cerevisiae deletion strains, locus YKL160W, strain elf1, active compounds read low",1.02
same,normalized growth,"S. cerevisiae deletion strains, locus YKR001C, strain vps1, active compounds read low",0.937
same,normalized growth,"S. cerevisiae deletion strains, locus YKR026C, strain gcn3, active compounds read low",1.01
same,normalized growth,"S. cerevisiae deletion strains, locus YKR091W, strain srl3, active compounds read low",1.03
same,normalized growth,"S. cerevisiae deletion strains, locus YLL001W, strain dnm1, active compounds read low",0.992
same,normalized growth,"S. cerevisiae deletion strains, locus YLL026W, active compounds read low",0.987
same,normalized growth,"S. cerevisiae deletion strains, locus YLL041C, strain sdh2, active compounds read low",1
same,normalized growth,"S. cerevisiae deletion strains, locus YLR027C, strain aat2, active compounds read low",1
same,normalized growth,"S. cerevisiae deletion strains, locus YLR039C, strain RIC1, active compounds read low",0.874
same,normalized growth,"S. cerevisiae deletion strains, locus YLR058C, strain SHM2, active compounds read low",1.02
same,normalized growth,"S. cerevisiae deletion strains, locus YLR102C, strain apc9, active compounds read low",1
same,normalized growth,"S. cerevisiae deletion strains, locus YLR113W, strain HOG1, active compounds read low",0.965
same,normalized growth,"S. cerevisiae deletion strains, locus YLR221C, strain rsa3, active compounds read low",0.994
same,normalized growth,"S. cerevisiae deletion strains, locus YLR258W, strain gsy2, active compounds read low",1.01
same,normalized growth,"S. cerevisiae deletion strains, locus YLR262C, strain YPT6 (second series), active compounds read low",0.814 (active)
same,normalized growth,"S. cerevisiae deletion strains, locus YLR262C, strain YPT6, active compounds read low",0.904
same,normalized growth,"S. cerevisiae deletion strains, locus YLR268W, strain sec22, active compounds read low",0.991
same,normalized growth,"S. cerevisiae deletion strains, locus YLR320W, strain mms22, active compounds read low",0.959
same,normalized growth,"S. cerevisiae deletion strains, locus YLR330W, strain CHS5, active compounds read low",1
same,normalized growth,"S. cerevisiae deletion strains, locus YLR342W, strain FKS1 (second series), active compounds read low",0.986
same,normalized growth,"S. cerevisiae deletion strains, locus YLR342W, strain FKS1, active compounds read low",0.982
same,normalized growth,"S. cerevisiae deletion strains, locus YLR357W, strain rsc2, active compounds read low",1.08
same,normalized growth,"S. cerevisiae deletion strains, locus YLR370C, strain arc18, active compounds read low",1.01
same,normalized growth,"S. cerevisiae deletion strains, locus YLR371W, strain rom2, active compounds read low",1
same,normalized growth,"S. cerevisiae deletion strains, locus YLR384C, strain iki3, active compounds read low",0.993
same,normalized growth,"S. cerevisiae deletion strains, locus YLR418C, strain cdc73, active compounds read low",1.02
same,normalized growth,"S. cerevisiae deletion strains, locus YML016C, strain PPZ1, active compounds read low",1
same,normalized growth,"S. cerevisiae deletion strains, locus YML032C, strain rad52, active compounds read low",0.981
same,normalized growth,"S. cerevisiae deletion strains, locus YML120C, strain ndi1, active compounds read low",1
same,normalized growth,"S. cerevisiae deletion strains, locus YML124C, strain tub3, active compounds read low",0.994
same,normalized growth,"S. cerevisiae deletion strains, locus YMR058W, strain fet3, active compounds read low",0.965
same,normalized growth,"S. cerevisiae deletion strains, locus YMR078C, strain ctf18, active compounds read low",1.01
same,normalized growth,"S. cerevisiae deletion strains, locus YMR125W, strain sto1, active compounds read low",1.13 [resistant] (active)
same,normalized growth,"S. cerevisiae deletion strains, locus YMR129W, active compounds read low",1.02
same,normalized growth,"S. cerevisiae deletion strains, locus YMR205C, strain PFK2, active compounds read low",0.987
same,normalized growth,"S. cerevisiae deletion strains, locus YMR223W, strain ubp8, active compounds read low",1.01
same,normalized growth,"S. cerevisiae deletion strains, locus YMR231W, strain pep5, active compounds read low",1.02
same,normalized growth,"S. cerevisiae deletion strains, locus YMR263W, strain SAP30, active compounds read low",1.02
same,normalized growth,"S. cerevisiae deletion strains, locus YMR307W, strain GAS1, active compounds read low",0.957
same,normalized growth,"S. cerevisiae deletion strains, locus YNL067W, strain RPL9B, active compounds read low",1.02
same,normalized growth,"S. cerevisiae deletion strains, locus YNL071W, strain lat1, active compounds read low",1.01
same,normalized growth,"S. cerevisiae deletion strains, locus YNL153C, strain GIM3, active compounds read low",1.03
same,normalized growth,"S. cerevisiae deletion strains, locus YNL183C, strain NPR1, active compounds read low",0.896
same,normalized growth,"S. cerevisiae deletion strains, locus YNL209W, strain ssb2, active compounds read low",1
same,normalized growth,"S. cerevisiae deletion strains, locus YNL233W, strain BNI4, active compounds read low",1.01
same,normalized growth,"S. cerevisiae deletion strains, locus YNL248C, strain rpa49, active compounds read low",1.02
same,normalized growth,"S. cerevisiae deletion strains, locus YNL250W, strain rad50, active compounds read low",0.996
same,normalized growth,"S. cerevisiae deletion strains, locus YNL271C, strain bni1, active compounds read low",1.01
same,normalized growth,"S. cerevisiae deletion strains, locus YNL298W, strain CLA4, active compounds read low",0.95
same,normalized growth,"S. cerevisiae deletion strains, locus YNL307C, strain MCK1, active compounds read low",1
same,normalized growth,"S. cerevisiae deletion strains, locus YNL322C, strain KRE1 (second series), active compounds read low",1.06
same,normalized growth,"S. cerevisiae deletion strains, locus YNL322C, strain KRE1, active compounds read low",0.999
same,normalized growth,"S. cerevisiae deletion strains, locus YNR049C, strain mso1, active compounds read low",0.999
same,normalized growth,"S. cerevisiae deletion strains, locus YNR052C, strain pop2, active compounds read low",1
same,normalized growth,"S. cerevisiae deletion strains, locus YOL012C, strain htz1",1.23
same,normalized growth,"S. cerevisiae deletion strains, locus YOL147C, strain pex11, active compounds read low",0.997
same,normalized growth,"S. cerevisiae deletion strains, locus YOR001W, strain rrp6, active compounds read low",0.991
same,normalized growth,"S. cerevisiae deletion strains, locus YOR061W, strain CKA2, active compounds read low",0.999
same,normalized growth,"S. cerevisiae deletion strains, locus YOR069W, strain VPS5, active compounds read low",1.01
same,normalized growth,"S. cerevisiae deletion strains, locus YOR070C, strain gyp1, active compounds read low",0.993
same,normalized growth,"S. cerevisiae deletion strains, locus YOR080W, strain dia2, active compounds read low",1.02
same,normalized growth,"S. cerevisiae deletion strains, locus YOR083W, strain WHI5, active compounds read low",0.936
same,normalized growth,"S. cerevisiae deletion strains, locus YOR106W, strain vam3, active compounds read low",0.976
same,normalized growth,"S. cerevisiae deletion strains, locus YOR136W, strain idh2, active compounds read low",0.999
same,normalized growth,"S. cerevisiae deletion strains, locus YOR144C, strain elg1, active compounds read low",1
same,normalized growth,"S. cerevisiae deletion strains, locus YOR184W, strain ser1, active compounds read low",0.982
same,normalized growth,"S. cerevisiae deletion strains, locus YOR231W, strain MKK1, active compounds read low",0.937
same,normalized growth,"S. cerevisiae deletion strains, locus YOR265W, strain rbl2, active compounds read low",1.01
same,normalized growth,"S. cerevisiae deletion strains, locus YOR270C, strain vph1, active compounds read low",1.01
same,normalized growth,"S. cerevisiae deletion strains, locus YOR290C, strain snf2, active compounds read low",1.02
same,normalized growth,"S. cerevisiae deletion strains, locus YOR316C, strain cot1, active compounds read low",1.01
same,normalized growth,"S. cerevisiae deletion strains, locus YPL051W, strain arl3, active compounds read low",0.992
same,normalized growth,"S. cerevisiae deletion strains, locus YPL078C, strain atp4, active compounds read low",0.938
same,normalized growth,"S. cerevisiae deletion strains, locus YPL106C, strain sse1, active compounds read low",1.1
same,normalized growth,"S. cerevisiae deletion strains, locus YPL240C, strain hsp82, active compounds read low",1.02
same,normalized growth,"S. cerevisiae deletion strains, locus YPL256C, strain CLN2, active compounds read low",0.968
same,normalized growth,"S. cerevisiae deletion strains, locus YPR119W, strain clb2, active compounds read low",1
same,normalized growth,"S. cerevisiae deletion strains, locus YPR141C, strain kar3, active compounds read low",1
same,normalized growth,"S. cerevisiae deletion strains, locus YPR163C, strain tif3, active compounds read low",1
same,normalized growth,"S. cerevisiae deletion strains, locus YPR167C, strain met16, active compounds read low",0.994
same,normalized growth,"S. cerevisiae deletion strains, strain wtn01, active compounds read low",0.974
same,normalized growth,"S. cerevisiae strains, strain wild type, active compounds read low",1.01
